# According to ChEMBL document CHEMBL3988442, “University of Dundee, Small-Polar-MMV Screening Library” (2021):
# For some assays here: Results with a measured potency or affinity are listed apart.
# Key:
# Set-up in all cases: scale not given: direction of the effect not stated beside the values
# [1] = target: Protein translocase subunit SecA (Escherichia coli (strain K12)) (UniProt P10408); assay: Assay to Identify E. coli SecA ATPase Inhibitors; format: functional; settings: 30 µM
# [2] = target: T1, Ubiquitin-activating enzyme e1, putative (Leishmania donovani (strain BPK282A1)) (UniProt E9BSI1); assay: Leishmania donovani Ubiquitin Activating Enzyme (LdE1); format: functional; settings: 30 µM
# T1 sequence (whole entry): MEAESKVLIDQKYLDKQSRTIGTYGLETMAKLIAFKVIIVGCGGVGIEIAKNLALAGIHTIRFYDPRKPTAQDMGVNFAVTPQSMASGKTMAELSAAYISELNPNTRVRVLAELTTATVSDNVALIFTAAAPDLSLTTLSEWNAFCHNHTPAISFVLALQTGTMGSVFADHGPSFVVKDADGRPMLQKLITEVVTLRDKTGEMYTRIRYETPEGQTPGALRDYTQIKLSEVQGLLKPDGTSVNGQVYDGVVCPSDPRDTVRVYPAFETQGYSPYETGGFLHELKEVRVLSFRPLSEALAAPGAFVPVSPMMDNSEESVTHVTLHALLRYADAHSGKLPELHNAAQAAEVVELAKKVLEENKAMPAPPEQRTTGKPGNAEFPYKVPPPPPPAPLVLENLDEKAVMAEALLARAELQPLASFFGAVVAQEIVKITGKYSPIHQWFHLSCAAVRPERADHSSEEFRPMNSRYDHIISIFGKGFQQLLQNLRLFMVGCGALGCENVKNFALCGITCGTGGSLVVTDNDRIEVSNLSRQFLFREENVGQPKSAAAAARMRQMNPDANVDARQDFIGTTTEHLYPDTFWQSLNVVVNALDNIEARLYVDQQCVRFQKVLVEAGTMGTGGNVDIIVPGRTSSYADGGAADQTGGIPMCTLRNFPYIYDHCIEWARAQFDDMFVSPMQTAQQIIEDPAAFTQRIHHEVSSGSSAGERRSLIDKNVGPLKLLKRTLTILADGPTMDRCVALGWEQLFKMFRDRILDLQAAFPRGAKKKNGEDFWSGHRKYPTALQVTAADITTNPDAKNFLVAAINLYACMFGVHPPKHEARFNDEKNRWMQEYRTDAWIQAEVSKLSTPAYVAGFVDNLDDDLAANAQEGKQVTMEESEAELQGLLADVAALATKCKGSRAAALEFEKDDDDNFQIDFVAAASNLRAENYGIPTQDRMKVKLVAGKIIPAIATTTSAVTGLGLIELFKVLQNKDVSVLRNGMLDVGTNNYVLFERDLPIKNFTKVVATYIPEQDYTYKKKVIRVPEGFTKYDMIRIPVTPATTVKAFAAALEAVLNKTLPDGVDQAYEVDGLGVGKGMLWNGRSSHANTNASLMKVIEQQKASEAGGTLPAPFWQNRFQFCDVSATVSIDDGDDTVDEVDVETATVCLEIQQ
# [3] = target: AMP-activated protein kinase, AMPK (Homo sapiens) (UniProt P54646+O43741+P54619+Q9UGJ0+Q9Y478+Q13131+Q9UGI9); assay: AMP-dependent Kinase enzyme assay. An in vitro enzyme assay that detects ADP turnover that is directly proportional to AMPK activity. This uses naive AMPK that is activated during the assay with MK-8722; format: functional; settings: 30 µM
# [4] = target: Sialic acid-binding Ig-like lectin 9 (Homo sapiens) (UniProt Q9Y336); assay: Hs-Siglec9 ALPHAscreen SOP 20170721; settings: 10 µM
# Trypanosoma cruzi = assay: Trypanosoma cruzi phosphomannomutase and mannose-1-phosphate guanylyltransferase assay; format: functional; settings: 10 µM
# [5] = target: T2, Arginase-2, mitochondrial (Homo sapiens) (UniProt P78540); assay: in vitro enzyme assay to detect the production of urea directly proportional to the activity of Arginase II; format: functional; settings: 33.3 µM; also: in the data most compounds retested in dose-response had high values
# T2 sequence (whole entry): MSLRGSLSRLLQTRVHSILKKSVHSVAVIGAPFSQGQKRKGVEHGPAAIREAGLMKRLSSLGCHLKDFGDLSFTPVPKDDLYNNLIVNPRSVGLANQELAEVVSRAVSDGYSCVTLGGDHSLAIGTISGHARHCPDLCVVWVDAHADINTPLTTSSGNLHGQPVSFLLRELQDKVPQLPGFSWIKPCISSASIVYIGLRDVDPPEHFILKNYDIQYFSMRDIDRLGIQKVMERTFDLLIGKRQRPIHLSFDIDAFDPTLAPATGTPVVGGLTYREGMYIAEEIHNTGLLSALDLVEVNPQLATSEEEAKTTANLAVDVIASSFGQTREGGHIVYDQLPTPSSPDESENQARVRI
# [6] = target: T3, Proteasome subunit beta (Trypanosoma cruzi) (UniProt O96673); assay: Trypanosoma cruzi proteasome chymotrypsin-like activity (TcProtChymo) assay.; also: in the data most compounds retested in dose-response had high values; format: functional; settings: 9.37 µM
# T3 sequence (whole entry): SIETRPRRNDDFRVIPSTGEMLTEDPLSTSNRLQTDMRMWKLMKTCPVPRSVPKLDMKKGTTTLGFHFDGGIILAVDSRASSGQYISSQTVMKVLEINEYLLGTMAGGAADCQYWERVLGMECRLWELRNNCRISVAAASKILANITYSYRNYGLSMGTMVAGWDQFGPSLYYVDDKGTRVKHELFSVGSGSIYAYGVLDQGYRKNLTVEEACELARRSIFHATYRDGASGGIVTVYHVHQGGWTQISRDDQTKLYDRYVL
# Homo sapiens = species: Homo sapiens; assay: To identify inhibition of the IFN signalling (Jak-Stat) pathway via expression of an eGFP reporter gene under the control of an IFN-stimulated response element (ISRE) containing MxA promoter.; format: functional; settings: 30 µM
# [7] = target: T4, Tyrosyl-tRNA synthetase, putative (Trypanosoma cruzi (strain CL Brener)) (UniProt Q4DSP6); assay: Trypanosoma cruzi tyrosyl tRNA synthetase (TcYRS) _High Tyrosine SOP; format: functional; settings: 30 µM; also: in the data most compounds retested in dose-response had high values
# T4 sequence (whole entry): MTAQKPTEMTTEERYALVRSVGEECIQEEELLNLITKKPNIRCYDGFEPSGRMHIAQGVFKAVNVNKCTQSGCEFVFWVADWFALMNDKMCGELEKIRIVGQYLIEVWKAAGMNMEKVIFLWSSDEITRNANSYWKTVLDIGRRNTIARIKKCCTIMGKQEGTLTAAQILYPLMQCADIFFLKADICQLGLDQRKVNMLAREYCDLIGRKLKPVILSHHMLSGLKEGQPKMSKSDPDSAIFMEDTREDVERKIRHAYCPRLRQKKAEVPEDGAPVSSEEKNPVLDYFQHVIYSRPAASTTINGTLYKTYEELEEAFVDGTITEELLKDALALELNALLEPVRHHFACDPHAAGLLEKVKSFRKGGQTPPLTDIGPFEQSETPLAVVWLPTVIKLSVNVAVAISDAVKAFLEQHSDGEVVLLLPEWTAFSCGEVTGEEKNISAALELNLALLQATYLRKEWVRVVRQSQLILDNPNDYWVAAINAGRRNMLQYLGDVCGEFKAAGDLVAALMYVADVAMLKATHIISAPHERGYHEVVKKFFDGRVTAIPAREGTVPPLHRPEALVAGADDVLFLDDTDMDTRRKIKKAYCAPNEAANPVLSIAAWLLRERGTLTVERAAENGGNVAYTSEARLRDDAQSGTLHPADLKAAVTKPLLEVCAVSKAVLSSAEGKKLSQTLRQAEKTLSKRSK
# [8] = target: T4, Tyrosyl-tRNA synthetase, putative (Trypanosoma cruzi (strain CL Brener)); assay: Trypanosoma cruzi tyrosyl tRNA synthetase (TcYRS) SOP; format: functional; settings: 30 µM
# [9] = target: Chromo domain-containing protein 1 (Saccharomyces cerevisiae (strain ATCC 204508 / S288c) (Baker's yeast)) (UniProt P32657); assay: ScCHD-1 Enzyme Inhibition Assay; format: functional; settings: 30 µM; also: in the data most compounds retested in dose-response had high values
# Sequence of Chromo domain-containing protein 1 (Saccharomyces cerevisiae (strain ATCC 204508 / S288c) (Baker's yeast)) (P32657 whole entry, the tested form may be a part): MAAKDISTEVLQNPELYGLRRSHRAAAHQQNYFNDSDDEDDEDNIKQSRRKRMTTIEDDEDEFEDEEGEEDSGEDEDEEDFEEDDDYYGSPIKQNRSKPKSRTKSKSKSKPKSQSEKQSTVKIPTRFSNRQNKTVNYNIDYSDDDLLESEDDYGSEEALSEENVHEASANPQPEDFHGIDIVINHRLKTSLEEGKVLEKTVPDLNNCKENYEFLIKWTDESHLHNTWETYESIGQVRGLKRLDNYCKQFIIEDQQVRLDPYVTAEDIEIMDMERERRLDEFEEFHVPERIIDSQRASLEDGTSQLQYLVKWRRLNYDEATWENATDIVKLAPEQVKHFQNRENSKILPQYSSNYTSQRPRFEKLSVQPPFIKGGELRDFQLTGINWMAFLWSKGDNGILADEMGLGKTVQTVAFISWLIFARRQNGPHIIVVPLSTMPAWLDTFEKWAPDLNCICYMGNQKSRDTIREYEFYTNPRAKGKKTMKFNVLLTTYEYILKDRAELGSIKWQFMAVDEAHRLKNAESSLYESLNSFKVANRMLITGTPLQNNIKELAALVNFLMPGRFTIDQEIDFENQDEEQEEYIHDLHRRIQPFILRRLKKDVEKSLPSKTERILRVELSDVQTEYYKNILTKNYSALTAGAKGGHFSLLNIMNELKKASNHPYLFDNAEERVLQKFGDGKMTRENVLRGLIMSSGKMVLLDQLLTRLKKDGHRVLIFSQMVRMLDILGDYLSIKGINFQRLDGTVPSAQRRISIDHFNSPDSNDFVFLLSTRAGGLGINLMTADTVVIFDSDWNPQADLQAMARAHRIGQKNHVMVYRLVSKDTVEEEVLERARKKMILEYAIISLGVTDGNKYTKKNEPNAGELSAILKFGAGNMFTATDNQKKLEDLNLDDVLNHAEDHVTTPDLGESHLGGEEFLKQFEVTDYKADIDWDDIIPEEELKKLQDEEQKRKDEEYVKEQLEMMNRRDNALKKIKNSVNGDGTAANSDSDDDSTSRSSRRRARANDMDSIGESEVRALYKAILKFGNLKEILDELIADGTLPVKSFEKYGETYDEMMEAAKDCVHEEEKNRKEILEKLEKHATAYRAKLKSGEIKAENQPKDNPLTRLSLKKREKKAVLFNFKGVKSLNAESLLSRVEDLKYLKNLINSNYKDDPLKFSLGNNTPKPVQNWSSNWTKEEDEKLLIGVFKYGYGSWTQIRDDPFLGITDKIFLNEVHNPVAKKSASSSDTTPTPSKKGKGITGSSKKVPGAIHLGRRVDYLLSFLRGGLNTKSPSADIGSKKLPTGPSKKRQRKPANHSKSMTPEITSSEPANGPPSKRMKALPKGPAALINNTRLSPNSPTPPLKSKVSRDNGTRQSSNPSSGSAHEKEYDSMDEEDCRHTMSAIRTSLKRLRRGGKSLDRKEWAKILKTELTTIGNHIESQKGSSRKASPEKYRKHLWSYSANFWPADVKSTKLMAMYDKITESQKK
# Sequence of Protein translocase subunit SecA (Escherichia coli (strain K12)) (P10408 whole entry): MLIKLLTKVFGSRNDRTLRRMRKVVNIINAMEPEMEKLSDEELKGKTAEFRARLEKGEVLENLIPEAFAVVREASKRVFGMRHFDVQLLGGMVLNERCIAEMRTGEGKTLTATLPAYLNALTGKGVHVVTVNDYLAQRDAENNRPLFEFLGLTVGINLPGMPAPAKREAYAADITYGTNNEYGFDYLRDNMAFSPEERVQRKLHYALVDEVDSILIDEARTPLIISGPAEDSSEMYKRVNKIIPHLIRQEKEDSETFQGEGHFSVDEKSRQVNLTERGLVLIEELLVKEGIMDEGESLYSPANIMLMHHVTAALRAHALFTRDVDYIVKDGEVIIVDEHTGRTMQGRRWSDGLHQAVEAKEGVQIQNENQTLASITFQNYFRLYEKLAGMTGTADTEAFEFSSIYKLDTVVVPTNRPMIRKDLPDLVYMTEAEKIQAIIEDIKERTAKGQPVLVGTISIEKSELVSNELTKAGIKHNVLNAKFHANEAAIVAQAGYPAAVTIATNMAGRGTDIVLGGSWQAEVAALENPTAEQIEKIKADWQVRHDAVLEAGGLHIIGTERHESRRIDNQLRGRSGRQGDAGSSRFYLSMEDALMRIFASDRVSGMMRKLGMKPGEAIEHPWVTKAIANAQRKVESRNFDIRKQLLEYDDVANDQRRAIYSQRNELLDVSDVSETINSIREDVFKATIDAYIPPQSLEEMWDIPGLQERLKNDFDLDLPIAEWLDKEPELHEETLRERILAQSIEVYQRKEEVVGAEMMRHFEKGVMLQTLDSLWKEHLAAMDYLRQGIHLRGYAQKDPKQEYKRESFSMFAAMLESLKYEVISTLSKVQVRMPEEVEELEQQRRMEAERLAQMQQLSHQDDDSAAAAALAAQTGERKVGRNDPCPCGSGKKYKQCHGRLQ
# Sequence of Sialic acid-binding Ig-like lectin 9 (Homo sapiens) (Q9Y336 whole entry): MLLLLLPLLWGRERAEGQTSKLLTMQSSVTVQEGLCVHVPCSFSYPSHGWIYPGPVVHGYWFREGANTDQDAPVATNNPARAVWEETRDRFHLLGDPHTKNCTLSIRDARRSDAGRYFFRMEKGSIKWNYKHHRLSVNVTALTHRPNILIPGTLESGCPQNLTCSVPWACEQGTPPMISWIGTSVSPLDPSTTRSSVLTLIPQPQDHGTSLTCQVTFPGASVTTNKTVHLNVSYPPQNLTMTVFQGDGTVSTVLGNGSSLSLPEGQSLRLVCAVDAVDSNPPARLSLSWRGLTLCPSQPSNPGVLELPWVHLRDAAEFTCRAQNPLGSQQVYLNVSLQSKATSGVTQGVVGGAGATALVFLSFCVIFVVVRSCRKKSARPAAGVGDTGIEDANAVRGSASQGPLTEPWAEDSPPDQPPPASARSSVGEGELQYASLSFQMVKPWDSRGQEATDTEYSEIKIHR
SMILES,Percent Effect [1] [%],Percent Effect [2] [%],Percent Effect [3] [%],Percent Effect [4] [%],Percent Effect (Trypanosoma cruzi) [%],Percent Effect [5] [%],Percent Effect [6] [%],Percent Effect (Homo sapiens) [%],Percent Effect [7] [%],Percent Effect [8] [%],Percent Effect [9] [%]
Cc1nc(CN2CCCC(NCCc3ccccc3Cl)C2)no1 (stereo not given),-4.45,7.59,4.77,11.6,2.36,-1.14,-3.19,-4.21,5.42,8.86,-0.689
CNc1cncc(C2CCCN2Cc2ccccc2OCC(=O)O)n1 (stereo not given),-4.52,-52.7,7.74,0.809,-3.75,-2.55,9.52,5.72,1.07,3.9,0.143
O=C(NCCc1ccncc1)C1CCN(Cc2ccco2)CC1,-7.38,-2.67,-2.38,-3.22,-6.52,-2.6,12.7,25.9,-1.64,1.24,-7.8
CCC(C(=O)NC)N(c1cccc(C)c1)S(C)(=O)=O (stereo not given),-4.2,16,-4.91,18.5,6.72,41.7,4.71,9.46,4.92,13.6,-3.23
Cc1cc(N2CCN(Cc3ccc(C)o3)CC2)cc(C)n1,-4.6,5.33,-0.471,15,1.46,2.08,20.2,2.05,8.2,16.1,-6.19
CCNC(=O)N(C)Cc1ccc(SC)c(OC)c1,-3.35,21.6,-5.93,0.171,4.49,7.92,9.72,-1.36,7.92,3.66,92.2
Cc1nc(C(C)(C)NC(=O)Nc2ccccc2)no1,-11.3,-2.74,2.23,-0.244,-3.53,3.18,6.92,17.2,-2.15,0,-0.168
COc1ccc(C(=O)N(C)Cc2nnc3ccccn23)c(OC)c1,-4.19,-5.2,1.07,4.72,2.06,-1.47,12.5,-2.12,2.86,14.1,-15.8
O=C(CN1CCCC1Cn1cncn1)NCCc1c(F)cccc1F (stereo not given),-9.37,18.4,-9.7,10.3,11.9,0.719,7.36,-5.35,5.42,18.5,-10.6
CSc1ncccc1C(=O)N1C[C@H]2CC[C@@H]1CN(c1ncccn1)C2,-4.71,7.79,4.3,12.7,1.87,-31.7,6.82,-0.196,7.53,11.1,-5.74
